Data on 27 compounds can be found in PubChem BioAssay AID652257 (The Scripps Research Institute Molecular Screening Center, 2013).

Screen size: about 370,000 compounds; about 4,800 (1.3%) were called active. The sample as a whole holds a higher share of actives than the screen did. Values without a mark were called inactive.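 How the source made its calls: active means inhibition above about 21% made by adding two undisclosed values (limit read from the data); inactive means the rest.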

For orientation: inhibition means the change of the read-out against control, counted positive when it falls.

Protein arginine N-methyltransferase 1 (Homo sapiens), sequence (Q99873 whole entry, looked up): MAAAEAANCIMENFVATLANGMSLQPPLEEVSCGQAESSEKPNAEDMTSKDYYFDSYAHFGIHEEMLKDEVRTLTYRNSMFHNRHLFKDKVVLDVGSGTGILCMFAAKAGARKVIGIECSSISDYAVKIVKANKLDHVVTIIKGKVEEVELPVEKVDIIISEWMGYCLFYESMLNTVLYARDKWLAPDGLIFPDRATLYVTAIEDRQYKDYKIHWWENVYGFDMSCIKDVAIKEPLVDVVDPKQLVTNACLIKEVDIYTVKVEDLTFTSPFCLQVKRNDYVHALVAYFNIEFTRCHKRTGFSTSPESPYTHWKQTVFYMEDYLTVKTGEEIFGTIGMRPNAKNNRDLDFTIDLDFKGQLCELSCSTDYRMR

This assay concerns the target Protein arginine N-methyltransferase 1 (Homo sapiens) (UniProt Q99873). Put plainly: PRMT1 methyltransferase inhibitors, primary screen, biochemical, fluorescence polarization (AID 652257). To be noted: recombinant PRMT1, activity-based probe fluorescence polarization; at 2.79 µM; active compounds read high.
As to `O=C(CSc1n[nH]c(-c2cccnc2)n1)Nc1ccnc2ccccc12`, the inhibition was -1.69%.
Turning to `CCC(=O)N(Cc1cc2ccccc2[nH]c1=O)c1ccc(OC)cc1`, the inhibition is 1.11%.
Consider `O=C(O)C#Cc1cccc2ccccc12`, for which the inhibition is -1.9%.
The value for `O=C(NCC(=O)N1CCN(c2ncc(C(F)(F)F)cc2Cl)CC1)c1ccc(Br)o1` was -1.7%; that for `Cc1ccccc1-c1ccc2c(c1)O[C@@H](CN(C)Cc1ccc(C(=O)O)cc1)[C@@H](C)CN([C@H](C)CO)S2(=O)=O` was -1.8%.
Next, `CC(C)=C1C2CCC1C1C(=O)N(NC(=O)c3ccco3)C(=O)C21` (configuration not stated): -2.54%; `Cc1ccc(NC(=S)NNC(=O)CSc2nnc(SCc3ccccc3Cl)s2)cc1`: -4.6%; `CCOC(=O)N1C(=O)C[C@](Sc2ccc(C)cc2)(C(=O)OC)[C@H]1c1ccccc1`: 53.6% (active).
For the compound `O=C(NCCCc1ccccc1)[C@H](Cc1ccccc1)NC1(C(=O)NCCc2c[nH]c3ccccc23)CCC1`, the inhibition was 4.62%.
The value for `COc1cccc(N2CCN(C3CC(=O)N(c4ccc(Cl)cc4)C3=O)CC2)c1` (configuration not stated) was 17%; that for `CCOC(=O)[C@]12CCCCC/C=C\1N(Cc1ccc(OC)cc1)C(=O)[C@H]2CC(=O)NCCCN1CCCC1=O` was 0.39%; that for `CC(NC(=O)Nc1ccccc1)C(c1cccs1)N1CCN(c2ccccc2)CC1` (configuration not stated) was 0.36%.
Take `O=C(O)C1CCN(C(=O)c2cc(F)cc3c2OCOC3)CC1`: the inhibition was -0.21%.
`O=C(N/N=C/C=C/c1ccco1)c1cccs1`: the inhibition is 17.1%.
The value for `S=c1[nH]nc(-c2ccccc2)n1/N=C/c1c[nH]c2ccccc12` was 25.5% (active).
As for `CCN(C(=O)Nc1cccc2ccccc12)c1ccccc1`, the inhibition was 9.59%.
Turning to `COC(=O)[C@]12C[C@H](CC(=O)NCc3cccc4ccccc34)C(=O)N(CCc3ccc(OC)c(OC)c3)C1=C[C@H](C1CCCC1)O[C@@H]2C`, the inhibition was -7.72%.
On to `COC(=O)[C@H](C(C)C)N(CCc1cn(Cc2ccccc2)nn1)S(=O)(=O)c1ccc(F)cc1Br`, for which the inhibition is 0.27%.
`Cc1cccc(C)c1NC(=O)C(c1cccc(F)c1)N1CCN(C)CC1` (configuration not stated): the inhibition was -4.4%.
On to `CC(=O)Nc1cc(-c2ccccc2N(C)C)cn2c(-c3ccc(F)c(Cl)c3)cnc12`, for which the inhibition was 49.4% (active).
As for `O=C(Nc1ccc(Br)cc1)OCCN1C(=O)CCC12CCC(c1ccccc1)CC2` (configuration not stated), the inhibition was -1.94%.
For `Cc1ccc(-c2nn(-c3ccccc3)cc2CN(Cc2ccccc2)C(=O)CCC(=O)O)o1`, the inhibition was 30.5% (active).
Take `O=C(Cc1ccc(-c2ccccc2)cc1)NC(c1ccccc1)c1ccccc1`: the inhibition is 44.1% (active).
The value for `CCn1c2ccccc2c2cc(NC(=O)CSc3nnc(-c4ccccc4)n3-c3ccc(C)cc3)ccc21` was -1.61%; that for `COc1ccc(S(=O)(=O)N(C)C[C@@H]2Oc3ccc(NS(=O)(=O)c4cn(C)cn4)cc3C(=O)N([C@@H](C)CO)C[C@@H]2C)cc1` was 0.38%.
As for `CCCN(CCC)S(=O)(=O)c1cc2c(cc1Br)CCN2C(=O)CC`, the inhibition was -3.61%.
`Cc1ccc(Cn2c(C)nc3c(c2=O)c2nc4ccccc4nc2n3Cc2ccco2)cc1`: the inhibition was 24.6% (active).
